Assay results taken from PubChem BioAssay (NCI).
Values joined by “and” are separate entries in the source; they are usually repeats but may differ in a detail not shown here. Equal values may be shown once. This is part of a sample that, as a whole, favours compounds with a hit. Of some 83,000 tested, about 20% had one in any assay.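 Cell lines were cultured in 96-well plates, exposed to a single compound concentration, and assessed for percent growth 48 hours later.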 Active and inactive are the calls of the source. The calls were made as follows: active = growth percent below 10; inactive = the rest.

The compounds below were run on HOP-62 NSCLC (assay: NCI-60 one-dose screen, 48 h (100 = growth as untreated, 0 = no growth, -100 = all killed)). Details: 10 µM unless noted.
`Cc1c(Cl)cc(Cl)c(N)c1Cl` was tested, and the growth was 107% (inactive).
For `Oc1ccc(O)c(-c2ccccc2)c1`, the growth was 46.6% (inactive).
With `CCOCCC(=O)O` the growth was 115% (inactive).
For `CCOC(=O)NC(N)=O`, the growth was 88.5% (inactive) and 111% (inactive).
`CCCCC/C(C)=N\NC(N)=S` was tested, and the growth was 89.8% (inactive).
`COc1cc2c(cc1O)C(=O)CCCC2` was tested, and the growth was 91.5% (inactive).
For `O=C1C=CC[C@H](/C=C/c2ccccc2)O1`, the growth was 64.7% (inactive) and -48.7% (active).
`NC1=NC(c2ccccc2)N=C(Nc2ccccc2)N1` (stereo not given) was tested, and the growth was 78.1% (inactive) and 74.8% (inactive).
For `CSc1nc(N)c(N)c(N)n1`, the growth was 92.6% (inactive).
With `CCN(C)c1ccccc1` the growth was 108% (inactive).
`Cc1cnc(N)s1` was tested, and the growth was 78.3% (inactive).
In the case of `COC(=O)c1nc(=S)[nH]c(C(=O)OC)c1C(=O)c1ccccc1`, the growth is reported as 113% (inactive).
In the case of `CC(=O)c1cc2ccccc2o1`, the growth is reported as 99.7% (inactive).
`OCCCc1ccccc1` was tested, and the growth was 101% (inactive).
With `CCC/C(=N/NC(N)=O)c1ccco1` the growth was 79.7% (inactive).
With `O=C1C(=O)c2ccccc2C(O)=C1CC=C(Cl)Cl` the growth was 50.9% (inactive) and 61.3% (inactive).
In the case of `CCC(=O)Oc1ccc(OCc2ccccc2)cc1`, the growth is reported as 107% (inactive) and 94.8% (inactive).
In the case of `O=C(OCc1ccccc1)c1ccccc1`, the growth is reported as 94.9% (inactive) and 90.5% (inactive).
With `COc1ccc(CCl)c(C)c1OC` the growth was 104% (inactive).
In the case of `Nc1c(S(=O)(=O)O)cc(Br)c2c1C(=O)c1ccccc1C2=O`, the growth is reported as 88.1% (inactive) and 111% (inactive).
